For 40 compounds, Potency results are on record in PubChem BioAssay (NCATS).

Results filed as inconclusive are left out. Where a call stands in place of a potency, no number is given. The source made the active and inactive calls. Calls come from the whole dose curve; as a rule, active = well fitted inhibition curve with a large enough effect; inconclusive = small, poorly fitted or top-dose-only effect; inactive = flat fitted curve, though single readings scatter.

For assay [1], the target named is Glutathione peroxidase 1 (Homo sapiens) (UniProt P07203). As to the kind of experiment: Primary qHTS Assay for Inhibitors of Recombinant Selenoprotein Glutathione Peroxidase 1 (GPX1) (AID 1845191). Note: potency is the fitted concentration of half-maximal effect. To be noted: recombinant GPX1, GR-coupled NADPH fluorescence, 15 min; series mostly up to 48.8 µM. A digest of the protocol: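 Recombinant GPX1 (10 nM final) was preincubated with compound for 30 min at room temperature, then reacted with 1 mM GSH, 0.5 mM CHP, 0.5 mM NADPH and 100 nM glutathione reductase; NADPH fluorescence (340/450 nm) was read at 0 and 15 min.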
Chain of Glutathione peroxidase 1 (Homo sapiens) (P07203 whole entry, looked up): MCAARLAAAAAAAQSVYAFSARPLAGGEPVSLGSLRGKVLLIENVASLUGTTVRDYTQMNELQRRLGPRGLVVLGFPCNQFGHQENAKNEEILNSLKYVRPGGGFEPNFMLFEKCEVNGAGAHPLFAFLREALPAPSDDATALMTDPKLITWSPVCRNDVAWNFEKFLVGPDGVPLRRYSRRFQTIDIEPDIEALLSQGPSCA
A general note: qHTS replaces the single test concentration by a dilution series.

In assay [2] the target is Phospholipid hydroperoxide glutathione peroxidase GPX4 (Homo sapiens) (UniProt P36969). As to the kind of experiment: Primary qHTS Assay for Inhibitors of Recombinant Selenoprotein Glutathione Peroxidase 4 (GPX4) (AID 1845192). As to conditions: recombinant GPX4, GR-coupled NADPH fluorescence, 15 min; series mostly up to 50 µM. A digest of the protocol: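 GR-coupled readout: 100 nM GR, 1 mM GSH, 0.5 mM NADPH; NADPH fluorescence (ex 340/em 450 nm) read at t=0 and after 15 min RT. GPX4 200 nM, preincubated 30 min with compound; substrate 0.5 mM CHP.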
Chain of Phospholipid hydroperoxide glutathione peroxidase GPX4 (Homo sapiens) (P36969 whole entry, looked up): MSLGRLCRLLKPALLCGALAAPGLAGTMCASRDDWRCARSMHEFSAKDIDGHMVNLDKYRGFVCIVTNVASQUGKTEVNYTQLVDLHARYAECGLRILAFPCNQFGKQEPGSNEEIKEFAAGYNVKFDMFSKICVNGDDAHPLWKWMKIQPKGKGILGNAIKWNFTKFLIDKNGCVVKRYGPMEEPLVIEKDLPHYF
Note: nearly all actives have a fitted effect of over 65% in size.

Take `Cc1cc(NC(=O)Nc2ccc3c(ccn3C)c2)sn1`: the Potency entry in assay [1] and in assay [2] was “inactive” each time.

Take `C=C[C@H]1CN2CC[C@@H]1C[C@@H]2[C@@H](O)c1ccnc2ccc(OC)cc12`: the Potency entry in assay [1] and in assay [2] was “inactive” each time.

As for `CC(C)NC[C@H](O)COc1cccc2[nH]ccc12`, the Potency entry in assay [1] and in assay [2] was “inactive” each time.

For `NCCCS(=O)(=O)O`, the Potency entry in assay [1] and in assay [2] was “inactive” throughout.

Regarding `CC(C)NCC(O)COc1cccc2ccccc12` (stereo not given), the Potency entry in assay [1] and in assay [2] was “inactive” throughout.

With `Clc1ccc(N2CCN(Cc3c[nH]c4ncccc34)CC2)cc1`, the Potency entry in assay [1] and in assay [2] was “inactive” throughout.

Turning to `CC(=O)SCC[N+](C)(C)C`, the Potency entry in assay [1] and in assay [2] was “inactive” in each case.

On to `O=Nc1ccc2oc(=O)ccc2c1`, for which the Potency entry in assay [1] and in assay [2] was “inactive” in each case.

With `Brc1c(Br)c(Br)c2n[nH]nc2c1Br`, the Potency entry in assay [1] and in assay [2] was “inactive” throughout.

Consider `COCCOc1cc2nc[nH]c(=O)c2cc1OCCOC`, for which the Potency result in assay [1] and in assay [2] was “inactive” in each case.

`CCNC(=O)[C@H]1O[C@@H](n2cnc3c(N)nc(NCCc4ccc(CCC(=O)O)cc4)nc32)[C@H](O)C1O` (stereo not given in full): the Potency entry in assay [1] and in assay [2] was “inactive” throughout.

On to `CC[C@@H](C)[C@H]1O[C@]2(CC[C@H]1C)C[C@@H]1C[C@@H](CC=C(C)[C@@H](O[C@H]3C[C@H](OC)[C@@H](O[C@H]4C[C@H](OC)[C@@H](O)[C@H](C)O4)[C@H](C)O3)[C@@H](C)C=CC=C3CO[C@@H]4[C@H](O)C(C)=C[C@@H](C(=O)O1)[C@]34O)O2`, for which the Potency entry in assay [1] and in assay [2] was “inactive” in each case.

Take `CNC(=O)[C@H]1O[C@@H](n2cnc3c(NCc4cccc(I)c4)ncnc32)[C@H](O)[C@@H]1O`: the Potency entry in assay [1] and in assay [2] was “inactive” throughout.

On to `CN1C2CCC1CC(OC(=O)C(O)c1ccccc1)C2` (stereo not given), for which the Potency result in assay [1] and in assay [2] was “inactive” in each case.

As to `CO/N=C(\C(=O)N[C@@H]1C(=O)N2C(C(=O)O)=C(COC(C)=O)CS[C@H]12)c1csc(N)n1`, the Potency in assay [1] is 8.06 µM (active). The Potency entry in assay [2] is “inactive”.

On to `S=c1[nH]c2ccccc2s1`, for which the Potency result in assay [1] and in assay [2] was “inactive” throughout.

As to `CC12C(=O)OC(=O)C1(C)C1CCC2O1` (stereo not given), the Potency result in assay [1] and in assay [2] was “inactive” in each case.

As to `COc1cc2c(CCNC(C)=O)c[nH]c2cc1Cl`, the Potency entry in assay [1] and in assay [2] was “inactive” throughout.

In the case of `Nc1nc(Cl)nc2c1ncn2[C@@H]1O[C@H](COP(=O)(O)OP(=O)(O)OP(=O)(O)O)[C@@H](O)[C@H]1O`, the Potency result in assay [1] and in assay [2] was “inactive” each time.

As for `CO[C@@]1(NC(=O)Cc2cccs2)C(=O)N2C(C(=O)O)=C(COC(N)=O)CS[C@@H]21`, the Potency in assay [1] was 6.4 µM (active). Moreover, the Potency entry in assay [2] is “inactive”.

In the case of `CCC1C(=O)OCC1Cc1cncn1C` (stereo not given), the Potency entry in assay [1] and in assay [2] was “inactive” in each case.

On to `COc1ccc(NC(=O)/C=C/c2ccc(Cl)cc2)cc1`, for which the Potency entry in assay [1] and in assay [2] was “inactive” in each case.

As to `O=C(CCCCCN1CCN(c2ccccc2-c2ccccc2)CC1)NC1CCCc2ccccc21` (stereo not given), the Potency entry in assay [1] and in assay [2] was “inactive” each time.

As for `CCCCCCOc1ccccc1C(N)=O`, the Potency result in assay [1] and in assay [2] was “inactive” in each case.

As for `S=c1[nH]c(-c2ccccc2)cn1-c1ccccc1`, the Potency entry in assay [1] and in assay [2] was “inactive” in each case.

For the compound `CCCN(CC1CC1)c1nc(C)nc(Nc2c(Cl)cc(Cl)cc2Cl)c1Cl`, the Potency result in assay [1] and in assay [2] was “inactive” in each case.

Take `CC(C(=O)O)c1ccc(C(=O)c2cccs2)cc1` (stereo not given): the Potency result in assay [1] and in assay [2] was “inactive” throughout.

As to `CC(C(=O)O)c1ccc(C(=O)c2ccccc2)s1` (stereo not given), the Potency entry in assay [1] and in assay [2] was “inactive” each time.

On to `C#C[C@]1(O)CC[C@H]2[C@@H]3CCc4cc(O)ccc4[C@H]3CC[C@@]21C`, for which the Potency result in assay [1] and in assay [2] was “inactive” throughout.

Regarding `Cc1cc(NC2CCCCC2)nc(-n2nc(C)cc2C)n1`, the Potency entry in assay [1] and in assay [2] was “inactive” throughout.

As to `CO[C@H]1O[C@@H]2O[C@]3(C)CC[C@@H]4[C@@H](C)CC[C@H]([C@H]1C)[C@]24OO3`, the Potency entry in assay [1] and in assay [2] was “inactive” in each case.

`CCCC(CCC)C(=O)OC1CC2CCC(C1)[N+]2(C)C` (stereo not given): the Potency entry in assay [1] and in assay [2] was “inactive” in each case.

In the case of `CCOC(=O)N1CCN(/[N+]([O-])=N/Oc2ccc([N+](=O)[O-])cc2[N+](=O)[O-])CC1`, the Potency entry in assay [1] and in assay [2] was “inactive” each time.

For the compound `CC(=O)N[C@H](C(=O)O)C(C)(C)SN=O`, the Potency result in assay [1] and in assay [2] was “inactive” in each case.

`Cn1c(=O)c2[nH]c(-c3ccccc3)nc2n(C)c1=O`: the Potency entry in assay [1] and in assay [2] was “inactive” in each case.

In the case of `NC(N)=NC(=O)c1nc(Cl)c(N2CCCCCC2)nc1N`, the Potency entry in assay [1] and in assay [2] was “inactive” throughout.

As for `Oc1ccccc1O`, the Potency result in assay [1] and in assay [2] was “inactive” in each case.

On to `CC1OC1P(=O)(O)O` (stereo not given), for which the Potency entry in assay [1] and in assay [2] was “inactive” throughout.

On to `NC(=O)C1=CN(C2OC(COP(=O)(O)OP(=O)(O)OC[C@H]3O[C@@H](n4cnc5c(N)ncnc54)[C@H](OP(=O)(O)O)[C@@H]3O)C(O)C2O)C=CC1` (stereo not given in full), for which the Potency result in assay [1] and in assay [2] was “inactive” each time.

Regarding `CC[C@H]1OC(=O)[C@H](C)[C@@H](O[C@H]2C[C@@](C)(OC)[C@@H](O)[C@H](C)O2)[C@H](C)[C@@H](O[C@@H]2O[C@H](C)C[C@H](NC)[C@H]2O)[C@](C)(O)C[C@@H](C)CN(C)[C@H](C)[C@@H](O)[C@]1(C)O`, the Potency result in assay [1] and in assay [2] was “inactive” each time.
